Shown are actives, neighbours in structure and some others; about 2.5% of the full set was active somewhere.
Casp1 inh: blocks human caspase-1 allosterically or competitively; P29466; Caspase-1 enzyme, Ac-WEHD-AFC fluorogenic rate; Potency, µM (highest dose often 57.5 µM), without a hit: at the highest dose activity change, negative = inhibition, most hits filed as inhibitors; 0.03% of 75,000 active;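 further: plate controls were vehicle for no effect and no substrate for full effect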
p53ts 32C tox: kills p53ts cells at the permissive temperature; AID 924; H1299-p53A138V at 32C, ATP luminescence viability, 24 h; 0.93% of 130,000 active; Potency, µM (titrated, usually from 46.1 µM), for inactives: top-dose activity change, negative = cytotoxicity, most hits filed as cytotoxic;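 further: 0% = DMSO and -100% = full killing by reference compound; nearly all actives have a fitted effect of over 55% in size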
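Cells: H1299 p53ts (A138V), 600/well, pre-incubated 16–30 h at 37C. Cpd up to 46 uM, 24 h, 32C. Readout: ATPlite luminescence, 20 min RT. Normalization: DMSO vs tamoxifen 100 uM. AC50 by Hill equation.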
Casp7 inh: caspase-7 (human) inhibition, allosteric or competitive; Potency, µM (highest dose often 57.5 µM), without a hit: top-dose activity change, negative = inhibition, usual class: inhibitors; recombinant caspase-7, Ac-DEVD-AFC fluorescence rate; AID 889; 0.02% of 75,000 active; active means well fitted inhibition curve with a large enough effect in the main read-out, with a control signal flat, not every such curve was filed as active; inconclusive means small, poorly fitted or top-dose-only effect, or a change in a side signal; further: % of control where 0% means no effect
p53ts 39C tox: kills p53ts cells at the nonpermissive temperature. H1299-p53A138V viability at 39C, ATP luminescence, 24 h. Potency, µM (series often up to 46.1 µM), inactives show at the top dose activity change, negative = cell killing, actives largely listed as cytotoxic. 1.5% of 130,000 active; further: on the % scale 0 is the no-effect control and ±100 the full control effect; nearly all actives have a fitted effect of over 55% in size
IkB sig inh: inhibitors of IkB signaling in ABC-DLBCL cells | ABC-DLBCL IkBa-CBG/CBR dual luciferase ratio, 4 h; response scale: scaled: untreated 0%, proteasome inhibitor 100% | AID 445 | Potency, µM (top dose mostly 57.1 µM), inactives show at the top dose IkBa stabilization activation | 0.04% of 110,000 active; active means well fitted curve in the direction sought with a large enough effect in the signal ratio, not every such curve was filed as active; inconclusive means small, poorly fitted or top-dose-only effect, or a change in a side signal; the % refers to the signal ratio;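 further: the direction sought is a rising ratio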
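Luminescence ratio of IκBα-fused green versus native red beetle luciferase in OCI-Ly3 cells, 4 h post-doxycycline with compound; red signal alone, scaled from basal (0%) to zero light (-100%), flagged nonspecific or cytotoxic effects.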
FLuc inh: blocks Photinus pyralis firefly luciferase activity. purified firefly luciferase, luminescence, 8 min. AID 411. Potency, µM (highest dose often 57.1 µM), without a hit: top-dose activity change, negative = inhibition, usual class: inhibitors. 2.2% of 72,000 active; further: on the % scale 0 is the no-effect control and ±100 the full control effect; nearly all actives have a fitted effect of over 40% in size
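Substrate buffer containing 10 uM ATP (pH 7.2 imidazole, Mg2+, KCl, detergent, BSA) is dispensed, compound pinned in, then luciferase/luciferin detector mix added. After 8 min at ambient temperature, light output is measured.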
Numbers without * were called inactive; ? = inconclusive; / = no result given; [ ] = dose if it differs, or a comment. Unless noted, the call rests on the fitted dose curve; in most records, active means well fitted curve in the direction sought with a large enough effect; inconclusive means small, poorly fitted or top-dose-only effect, or another doubt; inactive means no such curve, though single readings can be large; an effect the other way counts as inactive or inconclusive. Potency means the concentration at half of the fitted maximal effect.

SMILES	Casp1 inh	p53ts 32C tox	Casp7 inh	p53ts 39C tox	IkB sig inh	FLuc inh
COC(=O)c1nn(-c2ccc(-c3ccccc3)cc2)cc1O	-2%	7.9µM*	-2%	?	?	3.2µM*
CCCC(=O)Nc1ccc(-c2nc3cc(C)c(C)cc3o2)cc1	3%	-6%	-1%	6%	0%	?
O=C(NCCCNCCCNC(=O)c1ccccn1)c1ccccn1	2%	2%	1%	1%	-1%	-2%
Cc1ccc(-c2nc(Nc3ccccc3)n[nH]2)cc1	0%	-20%	1%	-22%	?	13µM*
COc1ccc(CSc2nc3ncccc3[nH]2)cc1	/	16µM*	/	/	/	/
CCOc1ccc(N2Cc3ccccc3C2)cc1	0%	13µM*	-1%	?	1%	10µM*
O=C(Nc1ccccc1F)c1ccc2c(Cl)c3c(nc2c1)CCC3	/	1.3µM*	/	1.6µM*	?	/
N#Cc1c(N)sc(=S)c2c1CCN(Cc1ccccc1)C2	/	-15%	13µM*	-3%	?	-17%
CN1/C(=C\C(=O)CSc2nncn2C)C(C)(C)c2ccccc21	/	/	/	22%	/	/
Cc1nn2cc(-c3ccccc3)nc2s1	-2%	10µM*	1%	10µM*	?	10µM*
COc1ccc(CC(=O)Nc2ccc(-c3nnc(-c4ccccc4)o3)cc2)cc1OC	1%	10%	0%	6%	?	1%
CS(=O)(=O)N1CCN(c2nc(-c3ccccc3)cs2)CC1	-2%	-14%	-1%	-10%	-2%	-14%
Cc1c(/C=C/C(=O)c2cccs2)cnn1C	/	-9%	/	-10%	/	/
O=C(O)c1cc(-c2ccc3cc4c(cc3c2)OCO4)nc2ccccc12	0%[11.5 µM]	1.6µM*	0%[11.5 µM]	1.3µM*	0%[11.4 µM]	2.5µM*
CCc1ccc(-c2nc(CN3CCC(C(=O)NCCN(CC)c4ccccc4)CC3)c(C)o2)cc1	-2%	-1%	1%	-4%	1%	-2%
CCOc1ccc(NC(=O)c2ccc(N)cc2)cc1	-2%	13µM*	0%	13µM*	?	13µM*
CCOc1cccc2cc(-c3cn4cc(C)ccc4n3)c(=O)oc12	?	?	-7%	?	3%	0.16µM*
COc1cccc(-c2nnc(-c3ccc(C)o3)o2)c1	/	13µM*	/	11µM*	/	/
COc1ccc(/C=C/C(=O)Nc2ccccc2C(=O)O)cc1OC	2%	?	0%	13µM*	/	?
CCNc1ncc2nc(-c3cc(F)cc(F)c3)c(=O)n(CCc3ccccc3)c2n1	/	6%	?	-13%	-5%[11.4 µM]	0%[11.4 µM]
Cc1cc2c(c(=O)n1CC1CCCO1)C(c1ccc3c(c1)OCO3)C(C#N)=C(N)O2 (configuration not stated)	/	/	/	/	/	-1%[25.5 µM]
Cc1nn(Cc2ccc(Cl)c(Cl)c2)c(C)c1NC(=O)c1cc(-c2ccc3c(c2)OCO3)on1	-4%	20µM*	-4%	?	?	0%
Cc1cc(N2CCN(C)CC2)nc2ccc(NC(=O)Nc3ccccc3Br)cc12	/	16µM*	/	13µM*	1%	/
CCNc1ncc2nc(-c3cc(F)cc(F)c3)c(=O)n(C3CC3)c2n1	/	-1%	?	4%	0%[11.4 µM]	1%[11.4 µM]
CC(=O)CCCCn1c(=O)c2c(ncn2C)n(C)c1=O	1%	20%	-4%	4%	-2%	2%
SMILES	Casp1 inh	p53ts 32C tox	Casp7 inh	p53ts 39C tox	IkB sig inh	FLuc inh
CCN(C(=O)Cc1cccs1)c1nnc(-c2cccnc2)s1	2%	10%	0%	-15%	0%	-1%
Nc1nc(COc2ccc3ccccc3c2)cs1	-2%	?	-1%	-21%	?	25µM*
O=C(COC(=O)Cc1ccsc1)NC(c1ccccc1)c1ccccc1	/	-24%	/	-2%	/	/
CCCCN(CC)S(=O)(=O)c1ccc(C(=O)Nc2nnc(CSC)o2)cc1	-2%	-26%	1%	25µM*	5%	3%
O=S(=O)(c1ccc2c(c1)OCCO2)N1CCN(c2nc3ccccc3s2)CC1	-1%	-8%	-6%	-11%	4%	0%
CCCC(c1nnnn1Cc1ccc(F)cc1)N1CCN(C2CCCCC2)CC1 (configuration not stated)	0%	?	1%	20µM*	0%	-1%
Cc1ccc(CC2CC(=O)N(CCc3ccc4c(c3)OCO4)C2=O)cc1 (configuration not stated)	-3%	-9%	-4%	-9%	?	-1%
Cc1cc(C(=O)Nc2nc3ccc(S(C)(=O)=O)cc3s2)c(C)o1	-4%	?	-2%	-27%	2%	2µM*
COc1ccc(Cl)cc1NC(=O)Cn1c(=O)n(Cc2ccco2)c(=O)c2ccc(C(=O)NC3CCCC3)cc21	/	0%	/	5%	0%	/
CN(C)C(=O)c1ccc(-c2nccc(NCc3cccs3)n2)cc1	-2%	6%	-3%	-13%	-1%[11.4 µM]	-1%[2.29 µM]
O=C(c1cc2ccccc2o1)c1cccs1	0%	-12%	-1%	0%	0%	?
Brc1ccc(-c2nc3ccccc3s2)s1	-3%	?	-3%	-30%	1%	16µM*
CCOC(=O)c1ccc(NC(=O)CCc2nc(-c3ccccc3)no2)cc1	-3%	18%	-4%	0%	?	1%
O=C(COCc1cc(-c2cccs2)on1)Nc1cccc(O)c1	/	-2%	/	/	/	/
COCCn1c(C)cc(C(=O)COC(=O)c2c(C)nn(Cc3ccccc3)c2C)c1C	-3%	7%	1%	11%	?	-3%
COc1ccc(-c2nc(-c3ccc(Br)o3)no2)cc1OC	-1%	-2%	-1%	-1%	-1%	-7%
CCN(CCNC(=O)C1CCN(Cc2nc(-c3cccc(Cl)c3)oc2C)CC1)c1ccccc1	2%	13µM*	-1%	16µM*	?	0%
CCc1ccc(-n2nc(CO)c(C(=O)NC)n2)cc1	/	?	/	16µM*	-1%	/
CC(C)NC(=O)C(c1ccccc1)N1Cc2ccccc2C1=O (configuration not stated)	/	-4%	/	/	/	/
N#Cc1c(-n2ncnc2-c2cccc(Br)c2)sc2c1CCCCC2	/	2%	/	-24%	?	/
Cc1cc(N2CCN(C)CC2)nc2ccc(NC(=O)Nc3cccc(Cl)c3)cc12	/	?	/	25µM*	-5%	/
Cc1cc2nc(-c3ccc(SCC(=O)N4CCN(C(=O)c5ccco5)CC4)nc3)[nH]c2cc1C	-2%	6.3µM*	-2%	5µM*	?	0.63µM*
CCCOc1ccc(-c2nnc(-c3ccco3)o2)cc1	-1%	13µM*	-1%	?	3%	10µM*
